Rows were chosen to be rich in hits. Some 19% of all compounds tested hit in one or more screens of this group.
DT40 TDP1 no CPT – qHTS for Inhibitors of human tyrosyl-DNA phosphodiesterase 1 (TDP1): qHTS in cells in absence of CPT; AID 686978, 2013; 420,000 tested, 15% active; Potency, µM (titrated, usually from 46.2 µM), without a hit: at the highest dose activity change, negative = growth inhibition, actives largely listed as inhibitors; DT40 Tdp1-/- hTDP1 cells, no CPT, ATP luminescence, 48 h; note: nearly all actives have a fitted effect of over 55% in size
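Cells were dispensed at 400 per well, compounds added by pin tool, plates incubated ≥48 hr at 37 °C, then CellTiter-Glo added for 30 min at room temperature before luminescence reading. Line: DT40 Tdp1-/- complemented with hTDP1; camptothecin omitted.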
TDP1 cell CPT – growth inhibition of DT40 Tdp1-/-;hTDP1 cells with camptothecin (screen for TDP1 inhibitors). chicken DT40 Tdp1-/-;hTDP1 cells + 20 nM CPT, ATP luminescence, 48 h. Potency, µM (doses to about 46.2 µM), without a hit: at the top dose activity change, negative = growth inhibition, actives largely listed as inhibitors. 420,000 tested, 12% active. AID 686979; note: nearly all actives have a fitted effect of over 55% in size
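Chicken DT40 Tdp1-/- cells complemented with human TDP1, 400 cells/well, exposed to compounds plus 20 nM camptothecin for at least 48 h at 37 C; viability read as ATP content by CellTiter-Glo luminescence.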
VP16 counter – inhibits Gal4-VP16 luciferase reporter, ROR gamma counter-screen; 310,000 tested, 3.5% active; Drosophila S2 Gal4-VP16 UAS-luciferase, luminescence, 20 h; Potency, µM (doses to about 53.6 µM), without a hit: at the highest dose activity, negative = inhibition, most hits filed as inhibitors;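 note: Gal4-VP16 expression switched on by copper sulfate through the metallothionein promoter; nearly all actives have a fitted effect of over 50% in size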
RORgamma inh – blocks mouse ROR gamma transcriptional activity; P51450; Drosophila S2 Gal4-RORgamma UAS-luciferase reporter, 20 h; Potency, µM (highest dose often 53.6 µM), for inactives: at the top dose activity change, negative = inhibition, usual class: inhibitors; 310,000 tested, 5.4% active; note: nearly all actives have a fitted effect of over 60% in size
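In this cell-based reporter format, copper sulfate (700 uM final) drives Gal4–ROR gamma fusion expression from a metallothionein promoter in Drosophila Schneider cells; compounds preincubated 1 hr, reporter read after 20 hr at ambient temperature.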
TDP1 inh – blocks human tyrosyl-DNA phosphodiesterase 1; recombinant TDP1, AlphaScreen DNA substrate cleavage; Q9NUW8; 350,000 tested, 0.28% active; Potency, µM (doses to about 130 µM), for inactives: top-dose activity change, negative = inhibition, hits mostly inhibitors; note: nearly all actives have a fitted effect of over 40% in size
Target sequence (Q9NUW8 whole entry, looked up): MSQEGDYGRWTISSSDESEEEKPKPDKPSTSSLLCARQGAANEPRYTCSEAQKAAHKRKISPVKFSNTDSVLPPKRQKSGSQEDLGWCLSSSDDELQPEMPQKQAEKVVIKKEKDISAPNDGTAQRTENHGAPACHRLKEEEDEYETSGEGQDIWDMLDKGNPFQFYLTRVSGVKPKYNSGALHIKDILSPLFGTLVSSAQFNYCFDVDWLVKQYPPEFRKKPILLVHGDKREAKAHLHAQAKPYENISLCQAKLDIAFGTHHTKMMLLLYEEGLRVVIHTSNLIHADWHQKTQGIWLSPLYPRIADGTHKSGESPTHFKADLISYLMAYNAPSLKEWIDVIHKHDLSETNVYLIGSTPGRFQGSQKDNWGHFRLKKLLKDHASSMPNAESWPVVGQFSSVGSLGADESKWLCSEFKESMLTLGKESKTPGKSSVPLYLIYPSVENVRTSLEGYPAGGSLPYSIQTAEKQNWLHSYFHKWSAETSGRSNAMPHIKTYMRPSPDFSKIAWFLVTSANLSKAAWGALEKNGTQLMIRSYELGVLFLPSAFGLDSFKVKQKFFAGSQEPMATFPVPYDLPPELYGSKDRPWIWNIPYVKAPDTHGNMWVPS
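Here, a 5' biotin and 3' phosphotyrosine-FITC DNA oligonucleotide reports Tdp1 activity: intact substrate bridges AlphaScreen beads, while cleavage leaves a 3' phosphate and drops signal. All incubations at room temperature.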
* = called active by the depositor; ? = inconclusive; / = no result given; [ ] = another dose, or the depositor's remark. Calls come from the whole dose curve; as a rule, active = well fitted curve in the direction sought with a large enough effect; inconclusive = small, poorly fitted or top-dose-only effect, or another doubt; inactive = no such curve, though single readings can be large; an effect the other way counts as inactive or inconclusive. % is set by controls: 0 for no effect and ±100 for the full control effect; potency is the fitted concentration of half-maximal effect.

SMILES | DT40 TDP1 no CPT | TDP1 cell CPT | VP16 counter | RORgamma inh | TDP1 inh
CC(C)COC(=O)N1CCCCC1c1cc(C(=O)N2CCOCC2)no1 (configuration not stated) | -12.3% | -2.2% | / | / | /
CN(Cc1ccccc1)C(=O)[C@@H]1CCCN1C(=O)[C@@H]1CCCN1C(=O)c1cccc2ccccc12 | 18.4µM* | ? | / | / | /
Nc1nccc2c1ncn2C1OC(CO)C(O)C1O (configuration not stated) | 5.8µM* | 7.31µM* | / | / | /
COCC(=O)N1CCC(Oc2ccc(C(=O)NC(C)c3nccs3)cc2)CC1 (configuration not stated) | -5.1% | -1.5% | -1.0% | -14.1% | 2.0%
COc1cc2c3c(c1)c(C1=NC(=S)NC1=O)c(O)n3C(C)(C)C=C2C | -13.2% | -25.5% | -15.3% | -24.0% | 5.3%
CCN(CC)c1ccc(NC(=O)CN2CCN(c3ccccc3OC)CC2)cc1 | 16.4µM* | 20.6µM* | / | / | 13.8%
COc1cccc(-c2cc3nc(NCc4ccccc4F)n(C)c(=O)c3s2)c1 | 16.4µM* | 23.1µM* | / | / | /
CCOC(=O)[C@@H]1[C@H]2COc3ccc(Br)cc3[C@@H]2N2C(=O)N(c3ccc(Cl)cc3)C(=O)[C@@]12C | 16.4µM* | 20.6µM* | / | / | 1.7%
O=C(CNC(=O)c1ccco1)NCC(=O)OCc1cccc(Cl)c1 | -17.0% | -2.7% | -1.1% | ? | 1.0%
CC(=O)c1ccc(N=C2SCCCN2C(=O)C2CCCC2)cc1 | -1.5% | -3.0% | -2.6% | 24.8% | 2.5%
O=C(NCCN1CCN(c2cccc(Cl)c2)CC1)Nc1ccccc1C(F)(F)F | 18.4µM* | ? | / | / | 0.0%
CC1CCCN(c2c3c(nc4ccccc24)CCCC3)C1 (configuration not stated) | ? | ? | -17.3% | ? | /
Cc1cc(C)c2c(=O)n3c(nc2c1)C(Cc1ccccc1)NC(=O)c1cccnc1-3 (configuration not stated) | 20.6µM* | ? | / | / | /
O=C(COc1ccc(C(=S)N2CCOCC2)cc1)N1CCOCC1 | 4.3% | 0.7% | 9.9% | 9.5% | 4.5%
O=C(C1=C(O)C(=O)N(Cc2ccco2)C1c1cccc([N+](=O)[O-])c1)c1ccco1 (configuration not stated) | 11.6% | -3.0% | -7.8% | -2.8% | 0.9%
CC(C)(C)n1nnnc1C(c1ccc(C(F)(F)F)cc1)N(Cc1ccccc1)Cc1ccco1 (configuration not stated) | ? | 20.6µM* | 3.98µM* | 6.31µM* | 0.0%
O=C(CN1C(=O)c2ccccc2C1=O)Nc1cccc2cccnc12 | -19.3% | -2.5% | 19.2% | 17.9% | 5.2%
COc1ccc(N2C(=O)CSC2c2ccncc2)cc1 (configuration not stated) | -5.1% | 4.1% | -1.8% | -14.9% | 2.2%
CCOc1cc(OCC)cc(C(=O)N2CCC[C@H]2C(=O)N2CCC[C@H]2C(=O)N[C@H](C)c2ccccc2)c1 | -22.6% | -25.3% | / | / | /
O=C(NCc1ccccc1)C1C(=O)Nc2ccccc2C(=O)N1C1CCCC1 (configuration not stated) | 1.8% | -1.6% | / | / | /
O=C(CSc1nc(=O)[nH]c2c1CCC2)NCc1ccccc1 | 25.6% | 23.3% | / | / | 0.0%
CCN(C(=O)CN1C(=O)NC(CCSC)C1=O)C1CCS(=O)(=O)C1 (configuration not stated) | 0.9% | 1.7% | / | / | 0.8%
Cn1c(/C(C#N)=C(\O)c2cc(Cl)sc2Cl)nc2ccccc21 | ? | 18.4µM* | 4.47µM* | 4.47µM* | 4.8%
CCOC(=O)c1ccc(NC(=O)c2nc[nH]c2C(=O)N[C@@H](CC(C)C)C(=O)OC(C)(C)C)cc1 | ? | ? | 6.31µM* | 2.51µM* | -2.5%
Cc1ccc2nc(NCc3ccc(F)cc3)c3nncn3c2c1 | ? | ? | -2.2% | 21.0% | -2.5%
SMILES | DT40 TDP1 no CPT | TDP1 cell CPT | VP16 counter | RORgamma inh | TDP1 inh
O=C(CSc1nnc(CNC(=O)c2ccccc2)o1)NCc1ccco1 | 7.3% | 4.0% | -6.0% | -13.9% | -1.5%
CCSc1nn(CC(=O)Nc2ccc(C(=O)OC)cc2)c(N)c1S(=O)(=O)c1ccc(C)cc1 | 20.6µM* | 16.4µM* | / | / | 0.0%
COc1ccc(S(=O)(=O)N2CCCCC2)cc1NC(=O)Cn1cnc2ccccc2c1=O | 7.3% | -7.3% | / | / | 0.2%
CN(CC(=O)Nc1ccc(F)cc1)C(=O)COc1ncnc2ccccc12 | 17.2% | -4.0% | -7.9% | -10.5% | 0.0%
Cc1cc(C)c(C(=O)COC(=O)C2CC3CCCC(C2)C3=O)c(C)c1 (configuration not stated) | -23.7% | ? | / | / | /
CCOc1ccc(-c2cn3c(n2)sc2cc(C(=O)NCCc4ccc(OC)cc4OC)ccc23)cc1 | ? | -20.9% | / | / | -6.8%
O=C1/C(=C/c2ccncc2)Oc2cc(OS(=O)(=O)c3ccccc3)ccc21 | 11.6µM* | ? | 3.1% | 4.5% | 8.3%
CCCCNC(=O)C1CCN(c2nc3ccccc3nc2C(F)(F)F)CC1 | ? | 16.4µM* | / | / | -2.6%
Cc1ccc(S(=O)(=O)NCCc2nnc3ccc(SCc4ccc(F)cc4)nn23)cc1 | 18.4µM* | 16.4µM* | / | / | -2.6%
CCOC(=O)c1cc2ccccc2n1C1CCN(CCc2ccccc2)CC1 | 7.31µM* | 9.2µM* | / | / | /
O=C1CN(C(=O)Cc2ccccc2)C(c2ccc(F)cc2)c2cc(Br)ccc2N1 (configuration not stated) | ? | ? | / | / | 0.0%
COc1ccc(C2=NOC(Cn3nc(-c4ccccc4)cc3C(=O)NCc3cccs3)C2)cc1 (configuration not stated) | 9.2µM* | ? | / | / | 0.9%
CCn1c(SCCN2CCCCC2)nc2c1c(=O)n(C)c(=O)n2C | -8.7% | -5.3% | / | / | /
Cc1[nH]c(-c2ccc(F)cc2)cc1C(=O)N1CCN(c2cccc(Cl)c2)CC1 | 16.4µM* | -8.4% | -3.8% | 16.3% | /
Cn1cc(NC(=O)c2cc(NC(=O)c3cc(NC=O)cn3C)cn2C)cc1C(=O)NCCC(=N)N | -29.2% | 20.9% | 3.2% | -7.3% | 5.2%
COc1cc(/C=N/NC(=O)CC(=O)NC2CCCCC2)ccc1O | -2.9% | 6.1% | -2.3% | -2.2% | /
C[C@H](CO)N1C[C@H](C)[C@@H](CN(C)Cc2ccc(-c3ccccc3)cc2)Oc2c(NS(=O)(=O)c3ccccc3)cccc2C1=O | 18.4µM* | 20.6µM* | / | / | 3.4%
CN(C)C(C)(C)C#CCC(c1ccccc1)c1ccccc1 | ? | ? | -14.3% | -10.5% | -1.4%
CCC(C(=O)NC(C)(C)C)n1c(C(c2ccccc2)c2ccccc2)nc2ccccc21 (configuration not stated) | ? | 18.4µM* | / | / | /
O=C(O)c1ccc(Nc2nc(-c3ccc([N+](=O)[O-])cc3)nc3ccccc23)cc1 | ? | ? | -6.5% | 20.1% | /
CCCCCCc1cc2cc(-c3nnc(-c4ccccc4O)o3)c(=O)oc2cc1O | 7.31µM* | 8.2µM* | 3.0% | 6.0% | 1.0%
C=C1C=C(C(F)F)n2ncc(C(=O)NCc3ccc(Cl)cc3Cl)c2N1 | 15.8µM* | 8.91µM* | / | / | /
